15 compounds from PubChem BioAssay (NCI) can be followed below.

Compounds without any hit were thinned out: in the full panel of roughly 83,000, 20% have a hit.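 Treatment: one concentration, 48 hours, 96-well format. Scoring: percent growth, with anything below 10 considered active.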 Values without a mark were called inactive. Calls of active or inactive are those of the source.

Some test systems named below: HCT-15 colon; HT29 colon; SNB-75 CNS; U251 CNS; PC-3 prostate; SK-MEL-5 melanoma; UACC-62 melanoma; SK-MEL-28 melanoma; LOX IMVI melanoma; SNB-19 CNS.
Holding throughout (experiment): NCI-60 one-dose screen, 48 h (100 = growth as untreated, 0 = no growth, -100 = all killed)
Holding throughout (settings): 10 µM

On to `COc1cc2c(Nc3ccc(S(N)(=O)=O)cc3)ncnc2c(OC)c1OC`, for which the growth in the assay with HCT-15 colon is 98%; with HT29 colon, 105%; with SNB-75 CNS it was 89.5%; in the assay with U251 CNS, 96.9%; with PC-3 prostate it was 84.7%; in the assay on SK-MEL-5 melanoma, 91.4%. In addition, the growth in the assay on UACC-62 melanoma is 97.4%; in the assay with SK-MEL-28 melanoma, 98.7%.

As for `Cc1cn(-c2cc(F)cc(NC(=O)c3ccc(C)c(Nc4nccc(-c5cccnc5)n4)c3)c2)cn1`, the growth in the assay with HCT-15 colon was 74.9%; in the assay with HT29 colon, 2.89% (active); in the assay on SNB-75 CNS, -20.8% (active); in the assay on PC-3 prostate it was 68.6%; in the assay on SK-MEL-5 melanoma, 87.8%; with UACC-62 melanoma, 40.9%. Besides, the growth in the assay with LOX IMVI melanoma is 17%; in the assay with SK-MEL-28 melanoma, 28.2%.

As for `CC(C)(C)OC(=O)N1CCc2c(sc3ncnc(N/N=C/c4ccc(Br)cc4)c23)C1`, the growth with HCT-15 colon was 28.1%; in the assay on HT29 colon, 33.8%; with SNB-19 CNS, 69.5%; in the assay with U251 CNS, 67.3%; in the assay on PC-3 prostate it was 44%; in the assay on SK-MEL-5 melanoma, 24%. Further, the figures for the growth with UACC-62 melanoma, in the assay with LOX IMVI melanoma and with SK-MEL-28 melanoma were 42.2%, 54.8% and 63.2%, respectively.

`O=C(Nc1ccc2c(O)cc(S(=O)(=O)O)cc2c1)c1ccc([N+](=O)[O-])cc1`: the growth in the assay with HCT-15 colon was 99.3%; with HT29 colon, 95.3%; with SNB-19 CNS, 95.8%; with U251 CNS, 84%; in the assay with PC-3 prostate it was 83.1%; in the assay with SK-MEL-5 melanoma, 94.8%. The growth with UACC-62 melanoma is 101%; in the assay on LOX IMVI melanoma, 95.1%; with SK-MEL-28 melanoma, 102%.

For the compound `CCOC(=O)N/N=C/c1ccc(OC)c(OC)c1`, the growth with HCT-15 colon was 110%; with HT29 colon, 104%; with SNB-19 CNS, 104%; with U251 CNS, 100%; in the assay on PC-3 prostate, 104%; in the assay on SK-MEL-5 melanoma, 101%. Also, the growth in the assay on UACC-62 melanoma is 98.7%; in the assay on LOX IMVI melanoma, 102%; in the assay on SK-MEL-28 melanoma it was 107%.

For `Nc1cc(Br)c(-c2nn3c(CCC(=O)c4nc5ccccc5[nH]4)nnc3s2)c(Br)c1`, the growth with HCT-15 colon is 124%; with HT29 colon, 78.7%; in the assay on SNB-75 CNS, 92.6%; in the assay with U251 CNS it was 97.5%; in the assay with SK-MEL-5 melanoma, 91.6%; in the assay on UACC-62 melanoma, 101%. The growth with LOX IMVI melanoma is 93.4%; in the assay on SK-MEL-28 melanoma, 111%.

As to `Cc1c(C(N)=O)sc2c1c(=O)n(Cc1ccccc1)c1nnc(-c3ccc(Br)cc3)n21`, the growth is 25.3% with HCT-15 colon; 28.6% with HT29 colon; 51.8% with SNB-19 CNS; 11.5% with U251 CNS; 37.2% in the assay with PC-3 prostate; -38.2% (active) in the assay with SK-MEL-5 melanoma. Besides, the growth is 6.17% (active) in the assay with UACC-62 melanoma, 5.15% (active) with LOX IMVI melanoma and 46.2% in the assay with SK-MEL-28 melanoma.

For `O=C(CCn1cnc2c(cc(-c3ccccc3)n2-c2ccccc2)c1=O)Nc1ccc(F)cc1`, the growth in the assay on HCT-15 colon is 81.4%; with HT29 colon, 89.9%; in the assay with SNB-75 CNS, 4.9% (active); in the assay with U251 CNS, 70.9%; in the assay on PC-3 prostate it was 68.6%; in the assay on SK-MEL-5 melanoma, 77.5%. Also, the growth with UACC-62 melanoma was 63.2%; with SK-MEL-28 melanoma it was 80.5%.

Take `CCN(CC)CCCOc1cccc2c1C(=O)c1cccc(OCCCN(CC)CC)c1C2=O`: the growth with HCT-15 colon was 34.5%; with HT29 colon it was 11%; with SNB-19 CNS, 34.1%; with U251 CNS it was 31.2%; in the assay on PC-3 prostate it was 33.2%; in the assay on SK-MEL-5 melanoma, 46.6%. The growth in the assay with UACC-62 melanoma was 53%; in the assay with LOX IMVI melanoma it was 16.9%; in the assay on SK-MEL-28 melanoma it was 61.2%.

For the compound `COc1cc2nc(SCC(=O)Nc3cc(OC)c(OC)c(OC)c3)n(Cc3ccccc3)c(=O)c2cc1OC`, the growth in the assay on HCT-15 colon was 90.2%; in the assay on HT29 colon, 61.9%; in the assay on SNB-19 CNS it was 63.7%; in the assay with U251 CNS, 6.92% (active); with PC-3 prostate, 35.8%; in the assay on SK-MEL-5 melanoma, 67.2%. Also, the values for the growth in the assay with UACC-62 melanoma, in the assay on LOX IMVI melanoma and in the assay with SK-MEL-28 melanoma were 76.3%, 68.7% and 60.5%, respectively.

Turning to `CCc1cc(Cl)c(OC)c(C(=O)NCC2CCCN2CC)c1O` (centres undefined), the growth in the assay on HCT-15 colon is 91.8%; with HT29 colon, 89.5%; in the assay on SNB-19 CNS, 91.2%; in the assay with U251 CNS, 83.8%; in the assay with PC-3 prostate, 73.7%; in the assay on SK-MEL-5 melanoma, 83.4%. For the same compound, the growth is 97% in the assay with UACC-62 melanoma, 90.6% in the assay on LOX IMVI melanoma and 109% in the assay on SK-MEL-28 melanoma.

`Nc1cc(-c2ccc(Cl)cc2)nn1-c1nc2ccccc2nc1Cc1ccccc1`: the growth was 74.4% in the assay on HCT-15 colon; 69.7% in the assay with HT29 colon; 84.4% in the assay on SNB-75 CNS; 90.8% in the assay on U251 CNS; 86.7% in the assay on SK-MEL-5 melanoma; 87.8% in the assay on UACC-62 melanoma. Further, the results for the growth with LOX IMVI melanoma and in the assay on SK-MEL-28 melanoma were 93.3% and 92.9%, respectively.

Turning to `O=C(N/N=C/c1ccc(Cl)cc1)c1ccccc1Nc1cccc(C(F)(F)F)c1`, the growth with HCT-15 colon is 79.1%; in the assay on HT29 colon it was 75.8%; with SNB-19 CNS, 88.4%; in the assay on U251 CNS, 72%; in the assay with PC-3 prostate, 71.6%; with SK-MEL-5 melanoma it was 34%. Also, the growth is 76.4% in the assay on UACC-62 melanoma, 83.7% in the assay on LOX IMVI melanoma and 79.8% with SK-MEL-28 melanoma.

`COc1ccc([C@H]2[C@H](C(=O)Nc3cccnc3)c3ccccc3C(=O)N2c2ccccc2)cc1`: the growth in the assay with HCT-15 colon is 78.1%; in the assay on HT29 colon, 81.3%; in the assay on SNB-75 CNS, 98.9%; in the assay with U251 CNS, 74.8%; in the assay on SK-MEL-5 melanoma, 79.4%; with UACC-62 melanoma, 92.3%. Also, the values for the growth in the assay with LOX IMVI melanoma and with SK-MEL-28 melanoma were 92.5% and 102%, respectively.

Consider `Cc1cc(C)nc(NS(=O)(=O)c2ccc(Nc3nc4nc(NCc5ccccc5)nc(-c5ccc(O)cc5)c4c(=O)[nH]3)cc2)n1`, for which the growth with HCT-15 colon is 18.5%; in the assay on HT29 colon, 32.2%; in the assay on SNB-75 CNS it was 48.2%; in the assay on U251 CNS, 11.9%; in the assay with PC-3 prostate, 1.02% (active); with SK-MEL-5 melanoma, 4.9% (active). Besides, the growth in the assay on UACC-62 melanoma is 21.8%; in the assay with LOX IMVI melanoma, 23.4%; in the assay with SK-MEL-28 melanoma, 32.7%.
